# PP1 inh: PP1-alpha (human) inhibition in PP5 counter-screen. purified PP1alpha, OMFP fluorescence. inhibition, % at 6.7 µM. 320,000 tested, 0.9% active. AID 2235;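 active = inhibition above the mean inhibition of all tested compounds plus 3 SD, computed separately for each screening campaign, cut at about 15% in these data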
# PAFAH1B2 FP inh: inhibitors of human PAFAH1B2; P68402; recombinant PAFAH1B2, FP-rhodamine activity probe, fluorescence polarization; inhibition, % at 3.39 µM; 340,000 tested, 1.2% active;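 active = inhibition above the mean of all tested compounds plus 3 SD, cut at about 24% in these data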
# pPAFAH inh: inhibitors of human plasma PAF acetylhydrolase (pPAFAH) | Q13093 | recombinant pPAFAH, FP-rhodamine probe fluorescence polarization | inhibition, % at 3.39 µM | 330,000 tested, 1.5% active | AID 463082;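 active = inhibition above the mean inhibition across the screen plus 3 SD, cut at about 25% in these data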;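 also: inhibitors block binding of the rhodamine activity-based probe so polarization drops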
# PP5 inh: PP5 (human) phosphatase inhibition. 320,000 tested, 0.18% active. inhibition, % at 6.7 µM. purified PP5c, OMFP substrate fluorescence. AID 1987;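 active = inhibition above the campaign's mean inhibition across all tested compounds plus 3 SD, cut at about 9.5% in these data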
# Target sequence (P53041 whole entry, looked up): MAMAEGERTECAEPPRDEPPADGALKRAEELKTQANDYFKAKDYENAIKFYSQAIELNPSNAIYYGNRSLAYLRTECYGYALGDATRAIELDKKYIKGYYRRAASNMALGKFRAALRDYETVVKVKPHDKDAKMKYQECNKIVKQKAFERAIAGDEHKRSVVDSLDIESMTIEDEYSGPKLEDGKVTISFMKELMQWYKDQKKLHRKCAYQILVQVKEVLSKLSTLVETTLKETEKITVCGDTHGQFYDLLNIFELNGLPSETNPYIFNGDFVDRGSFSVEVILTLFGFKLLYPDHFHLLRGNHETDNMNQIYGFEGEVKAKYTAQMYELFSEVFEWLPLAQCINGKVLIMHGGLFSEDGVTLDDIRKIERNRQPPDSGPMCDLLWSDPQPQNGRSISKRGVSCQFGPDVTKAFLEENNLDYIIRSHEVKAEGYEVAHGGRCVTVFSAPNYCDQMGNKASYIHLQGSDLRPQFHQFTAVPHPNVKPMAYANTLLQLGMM
# PAFAH1B3 inh: PAFAH1B3 (human) inhibition; Q15102; recombinant PAFAH1B3, FP-rhodamine probe, fluorescence polarization; inhibition, % at 3.39 µM; 340,000 tested, 0.28% active; AID 492972;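 active = inhibition above the screen-wide average of all tested compounds plus 3 SD, cut at about 25% in these data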
# PAFAH2 inh: inhibitors of human PAFAH2. recombinant PAFAH2, FP-rhodamine activity probe, fluorescence polarization. inhibition, % at 3.39 µM. 340,000 tested, 0.99% active;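 active = inhibition above the mean over all tested compounds plus 3 SD, cut at about 30% in these data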;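 also: inhibitors block probe labeling of enzyme so polarization drops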
# PAFAH2 confirm: confirmation of human PAFAH2 inhibitors; 2,300 tested, 65% active; recombinant PAFAH2, FP-rhodamine activity probe, fluorescence polarization; inhibition, % at 3.39 µM; shares compounds with PAFAH2 inh; AID 493030;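 active = mean inhibition over three repeats above a set limit taken from the earlier primary screen, cut at about 30% in these data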;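 also: inhibitor blocks binding of rhodamine activity probe so polarization falls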
# Numbers stand for hits; 0 = inactive; - = no result shown. Hits are enriched below; roughly 3.4% of the tested compounds scored in any of these assays.
SMILES,PP1 inh,PAFAH1B2 FP inh,pPAFAH inh,PP5 inh,PAFAH1B3 inh,PAFAH2 inh,PAFAH2 confirm
O=C(COC(=O)c1ccccc1O)NC12CC3CC(CC(C3)C1)C2,-,0,0,-,0,68,63
Cc1cc(C)nc(N2CCCC(C(=O)Nc3ccc4c(c3)OCO4)C2)n1 (stereo not drawn),0,0,0,0,0,0,-
O=C(ON=C1CCN(S(=O)(=O)c2ccccc2)CC1)c1ccccc1,0,0,0,0,0,91,83
COc1ccc(CN2CCNC(=O)C2CC(=O)NC2CCOCC2)cc1C (stereo not drawn),-,0,-,-,0,0,-
COC(=O)C1=C(C(=O)OC)[C@@H]2N(Cc3ccccc3)c3ccccc3[C@@]23C[C@@H](C(=O)OC)N(C(=O)COCc2ccccc2)C3=N1,0,0,0,0,0,0,-
Cc1cc(C(=O)OCC(=O)Nc2cc(S(=O)(=O)N3CCOCC3)ccc2Cl)c(C)o1,0,0,0,0,0,35,31
COc1cc(OC)c(C2=NOC(C(=O)NCc3cccs3)C2)cc1Cl (stereo not drawn),0,0,0,0,0,0,-
Cc1ccc(-c2c(NC(=O)c3ccco3)oc3ccccc3c2=O)cc1,0,0,0,0,0,0,-
CCNC(=O)NC(=O)COC(=O)c1cccc(NS(=O)(=O)/C=C/c2ccccc2)c1,0,0,0,0,0,0,-
Cc1ccc(Cl)cc1NC(=O)COC(=O)CC1CCCCC1,0,0,0,0,0,31,0
CC(=O)c1cccc(NC(=O)COC(=O)CC2CC3CCC2C3)c1 (stereo not drawn),0,0,0,0,0,75,63
O=S(OCCN1CCCC1)C(c1ccccc1)c1ccccc1 (stereo not drawn),-,0,-,-,0,0,-
Cn1ccc(C(=O)OCC(=O)Nc2cccc(Cl)c2)n1,0,0,0,0,0,83.2,78.1
O=C(CC(=O)Nc1ccccc1[N+](=O)[O-])Nc1ccccc1[N+](=O)[O-],0,0,0,0,0,0,-
CCc1cc2ccccc2nc1SCC(=O)NC1CCCC1,0,0,0,0,0,0,-
COCCCn1c(=O)c2ccccc2n(Cc2ccccc2)c1=O,0,0,0,0,0,0,-
CCOC(=O)COc1ccccc1/C=N/O,0,0,0,0,0,0,-
CNCCCC1c2ccccc2C=Cc2ccccc21,0,0,0,0,0,0,-
O=C(COC(=O)Cn1cc(C(F)(F)F)ccc1=O)Nc1ccccc1,0,0,0,0,0,68,60
O=C1CC(=O)Nc2cc(S(=O)(=O)N3CCOc4ccc(Cl)cc43)ccc2N1,0,0,0,0,0,45.2,39.8
Cn1nccc1C(=O)OCC(=O)Nc1cccc(Cl)c1,0,0,0,0,0,66.2,52.5
Oc1oc(-c2ccccc2)nc1C=NCc1ccccc1,0,0,0,0,0,45,37
CCC(=O)OCC(=O)Nc1ccc2c(c1)OCO2,0,0,0,0,0,0,-
COc1cc(C(=O)OCC(=O)Nc2cc(C)on2)cc(OC)c1OC,0,0,0,0,0,0,-
CN(C(=O)COC(=O)c1ccc2c(c1)OCCO2)C1CCCCC1,-,0,-,-,0,69,61
SMILES,PP1 inh,PAFAH1B2 FP inh,pPAFAH inh,PP5 inh,PAFAH1B3 inh,PAFAH2 inh,PAFAH2 confirm
O=C(Nc1cc(Cl)ccc1N1CCOCC1)C1CC1,-,0,0,-,0,0,-
COc1cc(C(=O)OCC(=O)N2CCCCC2C)ccc1OCc1c(C)noc1C (stereo not drawn),0,0,0,0,0,32,0
Cc1ccc2cc(C)c3nnc(SCC(=O)N4CCN(C(=O)c5ccco5)CC4)n3c2c1,0,0,0,0,0,0,-
COC(=O)c1ccc(OCC(=O)c2ccc(O)cc2O)cc1,0,0,0,0,0,0,-
Nc1nnc(CSCc2ccccc2Cl)s1,0,0,0,0,0,0,-
COc1cc(N)c(Cl)cc1C(=O)OCC(=O)NCC1CCCCC1,-,0,0,-,0,60,52
Cc1cc(Br)c(NC(=O)COC(=O)C2CCCCC2)c(Br)c1,-,0,0,-,0,33.2,31.6
COc1ccccc1/C=C/c1nc2ccc(OC(C)=O)cc2c(=O)o1,0,0,0,0,0,77.7,66.7
CC(C)c1ccc(NC2CCCN(C(=O)c3ccnn3C)C2)cc1 (stereo not drawn),0,0,0,0,0,0,-
COc1ccc(C(=O)CSc2nc(-c3ccccn3)nc(C)c2Cl)cc1,0,0,0,0,0,0,-
COc1ccc(OCCn2cc(/C=N/NC(=O)c3ccncc3)c3ccccc32)cc1,0,0,0,0,0,0,-
Cc1cc(C(=O)OCC(=O)NC2CCC(C)CC2)c(C)o1 (stereo not drawn),0,0,0,0,0,71.5,68.9
CCn1c(COc2cccc(C)c2)nnc1SCC(=O)CC(=O)Nc1ccccc1OC,0,0,0,0,0,0,-
Cc1ccccc1-n1c(-c2ccncc2)n[nH]c1=S,0,0,0,0,0,0,-
COc1ccc(N(CC(=O)N/N=C/c2cc(OC)ccc2OC)S(=O)(=O)c2ccccc2)cc1,0,0,0,0,0,0,-
Cc1ccc(C(=O)N/C(=C/c2ccco2)C(=O)NCC2CCCO2)cc1 (stereo not drawn),0,0,0,0,0,0,-
CC(=O)c1ccc(NC(=O)c2ccc(NC(=O)CCS(=O)(=O)c3cccs3)cc2)cc1,0,0,0,0,0,72,58
O=C(c1cccc(S(=O)(=O)N2CCOCC2)c1)N(Cc1nnc(-c2ccccc2Cl)o1)C1CC1,0,0,0,0,0,0,-
CCN(c1ccccc1)S(=O)(=O)c1cc(NC(=O)COC(=O)C2CC2)ccc1Cl,0,0,0,0,0,69,59
CCN(CC)S(=O)(=O)c1ccc(/C=C/C(=O)OCC(=O)NCc2cccs2)cc1,0,0,0,0,0,93,80
Cc1ccc(Cn2c(=N)c(C(=O)NCC3CCCO3)cc3c(=O)n4cccc(C)c4nc32)cc1 (stereo not drawn),0,0,0,0,0,0,-
CCOc1ccc(C(=O)NCC(=O)OCC(=O)NC2CCCC2)cc1,0,0,0,0,0,36,0
Cc1cc(C)c(NC(=O)COC(=O)C23CC4CC(CC(O)(C4)C2)C3)c(Cl)c1,-,0,0,-,0,47,34
O=C(COc1ccc(-n2cnnn2)cc1)Nc1ccccc1OC(F)F,0,0,0,0,0,0,-
COc1cc(/C=C/c2cc[n+](C)cc2)ccc1OCC(=O)Nc1ccccc1,0,0,0,0,0,0,-
SMILES,PP1 inh,PAFAH1B2 FP inh,pPAFAH inh,PP5 inh,PAFAH1B3 inh,PAFAH2 inh,PAFAH2 confirm
O=C(CSc1cccc[n+]1[O-])c1ccccc1Br,0,0,0,0,0,39.3,38.7
C=C1C[C@@]23CCC4[C@@](C)(CCC[C@@]4(C)C(=O)O)C2CC[C@]1(O)C3 (stereo partly drawn),0,0,0,0,0,0,-
O=C(Oc1cccc(C(=S)N2CCOCC2)c1)c1ccccc1,0,0,0,0,0,0,-
COc1ccc2nc(C)cc(N/N=C/c3cccc(OC)c3O)c2c1,0,0,0,0,0,0,-
O=C(Nc1ccc2c3c(cccc13)CC2)c1cccc([N+](=O)[O-])c1,0,0,0,0,0,0,-
COc1ccc(C(=O)OCC(=O)NC2CC2)cc1F,-,0,0,-,0,49,31
Cc1ccc(C)c(S(=O)(=O)N2CCCC2CNC(=O)C(=O)NCc2ccccc2)c1 (stereo not drawn),0,0,0,0,0,0,-
COc1cc(C(=O)OCC(=O)NC2CC2)ccc1OCCC(C)C,0,0,0,0,0,71,68

# Source: PubChem
